The sample as a whole holds a higher share of hits than the screen did.
VACV E9 pol inh = inhibitors of vaccinia virus processive DNA synthesis (E9 polymerase); AID 493162; normalized absorbance, % (concentration not given with the values); in vitro processive DNA synthesis, absorbance read-out; hits give low values; hit rate 0.94% among 46,000; in the data active means normalized absorbance mostly below about 85%, no sharp cut-off; inactive means mostly above about 86%
* marks the source's active call; other numbers are inactive results.

SMILES | VACV E9 pol inh
CCOc1cc(/C=C2/C(=O)N(c3ccccc3)C(=S)N(c3ccc(C)c(C)c3)C2=O)ccc1O | 100.2
COc1ccccc1Nc1nc2c(s1)CCCC2 | 100.7
COc1cc2cc(C)nc(Cc3cccc4ccccc34)c2cc1OC | 100.1
CC(=O)n1c2ccccc2c2ccccc21 | 67.2*
Cn1nccc1C(=O)NCCN | 98.8
CCN(Cc1ccccc1)S(=O)(=O)c1ccc2[nH]c(=O)ccc2c1 | 99.3
CCOC(=O)CCc1n[nH]c(=O)[nH]c1=O | 101.5
CSc1ccc(/C=C2\CC/C(=C\c3ccc(SC)cc3)C2=O)cc1 | 105.6
S=c1[nH]c(=S)c2cnc(N3CCc4ccccc43)nc2[nH]1 | 98.5
CC(C)Nc1ccc(Nc2ccnc3cc4ccccc4cc23)cc1 | 10.4*
CCOc1ccccc1NC(=O)CCCN1C(=O)/C(=C\c2ccco2)SC1=S | 93.9
CCOc1ccccc1N1CC(C(=O)O)CC1=O (configuration not stated) | 99.3
OC(CN1CCN(c2cccc(Cl)c2)CC1)Cn1c2ccccc2c2ccccc21 (configuration not stated) | 99.8
O=C(CSc1nnc2sc3ccccc3n12)c1cccs1 | 99.5
COc1ccccc1NC(=O)c1cccn(OCc2ccccc2)c1=O | 99.5
O=C(NCc1ccccc1)c1cc2c(s1)-c1ccccc1SC2 | 103.3
O=C(/C=C/c1ccco1)Nc1ccc(C(F)(F)F)cc1 | 91.6
CN(C)[C@@H]1C(=O)C(C(N)=O)=C(O)[C@@]2(O)C(=O)C3=C(O)c4c(O)cccc4[C@@](C)(O)[C@H]3C[C@@H]12 | 98.9
Cc1c(C)n(CC(O)CNC2CCCC2)c2ccccc12 (configuration not stated) | 97.0
CC(C)CCNC(=O)c1cc(Sc2ccc(F)cc2)nc2ccccc12 | 91.0
Cc1ccc(-c2onc3ccc(Cl)cc23)cc1 | 100.2
O=C(NC(=O)C(F)(F)F)N1CCCc2ccccc21 | 108.5
O=C(c1cccc(F)c1)N1CC=C(c2ccccc2)CC1 | 107.7
N[C@@H](CC1CCCCC1)C(=O)O | 99.3
COc1ccc(-c2[nH]ncc2C(=O)NCCc2ccccc2)cc1 | 85.6
SMILES | VACV E9 pol inh
CNc1nc(N2CCc3ccccc32)ncc1F | 56.5*
O=C(O)c1ccc2c(c1)N(Cc1ccc(F)cc1)C(=O)/C(=C\c1ccccc1)S2 | 57.2*
CCOC(=O)C1CCC(CNCc2ccc(OC)cc2)CC1 (configuration not stated) | 93.3
Cc1ccc2oc(-c3ccccc3)cc(=NCCN(C)C)c2c1 | 30.3*
CN(C)c1ccc(N/C=C2/CCCC2=O)cc1 | 100.1
c1ccc2c(c1)CCN2c1ncnc2nc[nH]c12 | 101.3
Cn1c(=O)oc2cc(S(=O)(=O)NCCCN3CCN(c4cccc(Cl)c4)CC3)ccc21 | 101.7
Cc1ccc(C)n1-c1sccc1C(=O)O | 22.0*
CCN1CN=C(Nc2nc(C)c3cc(C)ccc3n2)NC1 | 48.6*
COc1ccccc1Nc1ccc(N=Cc2ccc(F)c(F)c2)cc1 | 87.0
Cc1ccc(Cn2nnc3c(=O)n(Cc4ccc(C(F)(F)F)cc4)cnc32)cc1 | 98.3
COc1ccc(OCC2c3cc(OC)c(OC)cc3CCN2C(=O)C(C)C)cc1 (configuration not stated) | 96.3
O=C(O)c1ccccc1Nc1ccccc1 | 98.6
CC(=O)Nc1ccc2c(c1)C1C=CCC1C(c1cccc(Cl)c1Cl)N2 (configuration not stated) | 99.6
Cc1ccc(C)n1-c1sccc1C(=O)CC#N | 109.5
Cc1[nH]c2ccccc2c1SCCNC(=O)c1cccc2ccccc12 | 88.4
O=C1CC(c2ccccc2)c2c(ccc3ccccc23)N1 (configuration not stated) | 83.5*
CC1CCCN(C(=O)COc2ccc(-c3nc4ccccc4s3)cc2)C1 (configuration not stated) | 98.5
Cc1cc2nc(-c3ccc(Cl)nc3)[nH]c2cc1C | 100.8
COc1ccc(OCc2c(C#N)c3ccccc3n2C)cc1 | 98.7
O=C1c2ccc(O)c(O)c2C(=O)c2c(O)ccc(O)c21 | 78.2
NC(=O)Cn1nnc(-c2ccccc2)n1 | 100.2
O=C(NCc1ccccc1Cl)c1cc2ccccn2n1 | 101.1
CCOC(=O)[C@H]1NC(=O)C[C@H]1c1ccccc1 | 95.7
OCCN=c1cc(-c2ccccc2)oc2ccc(Cl)cc12 | 41.3*
SMILES | VACV E9 pol inh
C=CCN1C(=O)CCNc2ccccc21 | 100.1
O/N=C/c1nc2ccccc2[nH]1 | 100.2
O=C1CC(c2cccc(O)c2)Nc2ccc3ccccc3c21 (configuration not stated) | 61.9*
CC(=O)Nc1nnc(-c2ccccc2C)s1 | 96.3
O=C1Nc2ccccc2O/C1=C\c1ccccc1 | 105.9
COc1ccc(C2c3c(oc4ccccc4c3=O)C(=O)N2CCCOC(C)C)cc1 (configuration not stated) | 102.4
CN(Cc1ccccc1)C(=O)c1ccc(N2CCCC2=O)cc1 | 106.8
CC1(C)CC(=O)c2cc3c(N)c(C(=O)c4ccc(Cl)cc4)sc3nc2C1 | 97.8
Cc1ccc(C)n1NC(=O)c1ccncc1 | 97.5
CCc1cccc(NS(=O)(=O)c2ccc3c(c2)CC(=O)N3)c1 | 103.9
O=c1n(CCCN2CCN(c3cccc(Cl)c3)CC2)nc2ccccn12 | 14.7*
CCc1nnc(SCc2ccccc2)c2cc3occc3n12 | 90.6
Cc1ccc2c(c1)sc(=NC(=O)c1ccccc1)n2C | 103.2
O=C(NCCC1=CCCCC1)c1cc2c(s1)-c1ccccc1SC2 | 94.0
N#CCOc1ccc2c(C#N)c3ccccn3c2c1 | 106.4
CC(C)Nc1ccc(Nc2ccccc2)cc1 | 96.5
CCN1/C(=c2/sc3nc4ccccc4n3c2=O)Sc2ccc(OC)cc21 | 99.2
COc1cc(/C=[N+](/C)[O-])ccc1OCc1ccc(F)cc1 | 116.9
COc1ccc(OC)c(NC(=O)c2cccnc2)c1 | 100.2
Clc1ccc2oc(-c3ccccc3)cc(=NCCN3CCOCC3)c2c1 | 96.1
CC(=O)n1c2ccc(C)cc2c2nc3ccccc3nc21 | 92.9
Cc1nnc(Sc2cc(C(=O)NCc3ccccn3)c3ccccc3n2)s1 | 98.1
C=CCNC(=O)c1c(N)n(CCc2ccccc2F)c2nc3ccccc3nc12 | 97.3
Cc1cc(N)cc2[nH]c(-c3ccc(N)cc3)nc12 | 59.5*
O=C(Nc1cccc(C(F)(F)F)c1)C(F)(F)F | 87.6
SMILES | VACV E9 pol inh
c1ccc2cc3c(Nc4ccc(N5CCOCC5)cc4)ccnc3cc2c1 | 67.1*
C[n+]1c(/C=C/Nc2ccccc2)sc2ccccc21 | 74.7*
CCOC(=O)c1c(NC(=O)CCN2CCOCC2)sc(C)c1-c1ccccc1 | 81.8
O=C(CSC(F)(F)F)Nc1ccc(I)cc1 | 100.3
CCOC(=O)c1cc(-c2ccc(C)cc2)n(CC(=O)NC2CCCC2)c1C | 102.8
O=C(O)c1cccc(-c2ccc(/C=N\n3cnnc3)o2)c1 | 100.7
O=C(O)CCC(=O)Nc1cc(C(F)(F)F)ccc1N1CCCC1 | 100.6
Cc1ccc(C(=O)Nc2ccc(Oc3ccccc3)cc2)cc1I | 99.0
COc1cccc(NC(=O)CSc2nccn2-c2ccccc2)c1 | 102.1
CCOC(=O)c1cc(-c2ccnn2S(=O)(=O)c2cccc(C(F)(F)F)c2)on1 | 69.3*
O=C(O)CNC(=O)C1CCCCC1 | 103.0
CC(c1ccccc1)N1C(=O)NC(=O)/C(=C/c2coc3ccccc3c2=O)C1=O (configuration not stated) | 91.4
CCN1CCCC1CNC(=O)c1ccc2c(c1)sc1nc(-c3cccc(OC)c3)cn12 (configuration not stated) | 46.9*
COc1ccc(C(C#Cc2ccccc2)N2CCOCC2)cc1 (configuration not stated) | 103.5
CCOc1cc(/C=C2\SC(=S)NC2=O)cc(Cl)c1OC(=O)c1ccc(OC)cc1 | 100.1

Screening results (PubChem)
